Test [1] can be described thus: P-glycoprotein substrates identified in KB-8-5-11 adenocarcinoma cell line, qHTS therapeutic library screen (AID 1346987). Further: nearly all actives have a fitted effect of over 65% in size. Further: potency means the concentration at half of the fitted maximal effect. An outline of the steps: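 P-gp-mediated resistance screen: KB-8-5-11 cells treated 72 h with compounds in dose-response. CellTiter-Glo viability.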
For orientation: Quantitative high-throughput screening tests each substance at several concentrations.

Test [2] in a line: NS1 protein of Zika virus - qHTS assay to identify small molecule inhibitors in human HEK 293 cells (AID 1347053). Further: nearly all actives have a fitted effect of over 55% in size. Further: potency means the concentration at half of the fitted maximal effect. An outline of the steps:
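Following 20 h seeding, HEK 293 cells took compound, then 1 h later ZIKV MR766 (MOI = 0.5). Incubation ran 24 h at 37 C before TR-FRET detection of NS1; a drop in signal indicates inhibition.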

Test [3] deals with Atrial natriuretic peptide receptor 1 (Homo sapiens) (UniProt P16066). Put plainly: Natriuretic polypeptide receptor (hNpr1) antagonism - Pilot screen (AID 1347049; calls by dose curve;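 further: agonist-evoked cGMP luminescence read 20 min after hNppA addition; series mostly up to about 58 µM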). An outline of the steps:
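HEK293 cells co-expressing hNpr1 and the GloSensor pGS-40F cGMP luciferase sensor were preloaded with 2% GloSensor reagent for 2 h. Compounds were added for 30 min at room temperature, then cells were stimulated with 0.1 nM hNppA for 20 min before luminescence readout.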

The target of test [4] is Atrial natriuretic peptide receptor 2 (Homo sapiens) (UniProt P20594). The experiment in a line: Natriuretic polypeptide receptor (hNpr2) antagonism - Pilot subtype selectivity assay (AID 1347050; calls by dose curve). In short, it runs like this: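 cGMP-sensor HEK293/hNpr2 cells; 2% GloSensor reagent 2 h RT; compounds 30 min; baseline luminescence read; 1 nM hNppC agonist 20 min RT; final luminescence read by CCD camera. Antagonism = reduced post-agonist signal.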

Several values for one entry are separate records, joined by “and”; a condition that tells them apart may be missing. Identical values can stand only once. Results filed as inconclusive are left out. Activity calls are given as the source filed them. Unless noted, the call rests on the fitted dose curve; in most records, active means well fitted curve in the direction sought with a large enough effect; inconclusive means small, poorly fitted or top-dose-only effect, or another doubt; inactive means no such curve, though single readings can be large; an effect the other way counts as inactive or inconclusive.

Sequence of Atrial natriuretic peptide receptor 1 (Homo sapiens) (P16066 whole entry, looked up): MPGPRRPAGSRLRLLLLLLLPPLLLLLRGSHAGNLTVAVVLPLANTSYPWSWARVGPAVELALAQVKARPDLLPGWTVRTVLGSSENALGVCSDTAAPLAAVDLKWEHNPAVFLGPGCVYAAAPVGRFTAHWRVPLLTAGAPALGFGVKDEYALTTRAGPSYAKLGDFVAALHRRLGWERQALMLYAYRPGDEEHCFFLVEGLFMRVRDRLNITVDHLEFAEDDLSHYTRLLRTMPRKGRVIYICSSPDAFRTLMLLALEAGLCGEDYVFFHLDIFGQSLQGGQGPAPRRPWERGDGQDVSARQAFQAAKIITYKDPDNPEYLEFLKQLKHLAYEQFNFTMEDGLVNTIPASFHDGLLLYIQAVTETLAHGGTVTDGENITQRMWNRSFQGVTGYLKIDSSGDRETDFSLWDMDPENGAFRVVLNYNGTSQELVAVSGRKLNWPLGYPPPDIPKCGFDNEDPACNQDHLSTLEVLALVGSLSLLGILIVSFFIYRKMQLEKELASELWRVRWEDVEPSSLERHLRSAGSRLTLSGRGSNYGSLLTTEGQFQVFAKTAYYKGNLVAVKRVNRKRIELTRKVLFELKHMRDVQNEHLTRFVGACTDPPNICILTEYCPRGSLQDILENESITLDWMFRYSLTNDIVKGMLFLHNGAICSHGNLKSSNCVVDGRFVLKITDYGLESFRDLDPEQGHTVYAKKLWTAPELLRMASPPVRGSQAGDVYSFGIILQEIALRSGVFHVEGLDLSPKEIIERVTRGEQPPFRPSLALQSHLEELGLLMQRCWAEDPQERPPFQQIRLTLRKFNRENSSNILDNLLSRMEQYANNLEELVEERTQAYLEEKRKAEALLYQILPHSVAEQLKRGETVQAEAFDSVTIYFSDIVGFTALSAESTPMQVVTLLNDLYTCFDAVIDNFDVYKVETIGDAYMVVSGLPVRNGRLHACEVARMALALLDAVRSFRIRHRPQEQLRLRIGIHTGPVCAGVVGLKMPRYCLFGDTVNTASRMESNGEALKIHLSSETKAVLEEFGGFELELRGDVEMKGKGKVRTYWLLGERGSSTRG
Sequence of Atrial natriuretic peptide receptor 2 (Homo sapiens) (P20594 whole entry, looked up): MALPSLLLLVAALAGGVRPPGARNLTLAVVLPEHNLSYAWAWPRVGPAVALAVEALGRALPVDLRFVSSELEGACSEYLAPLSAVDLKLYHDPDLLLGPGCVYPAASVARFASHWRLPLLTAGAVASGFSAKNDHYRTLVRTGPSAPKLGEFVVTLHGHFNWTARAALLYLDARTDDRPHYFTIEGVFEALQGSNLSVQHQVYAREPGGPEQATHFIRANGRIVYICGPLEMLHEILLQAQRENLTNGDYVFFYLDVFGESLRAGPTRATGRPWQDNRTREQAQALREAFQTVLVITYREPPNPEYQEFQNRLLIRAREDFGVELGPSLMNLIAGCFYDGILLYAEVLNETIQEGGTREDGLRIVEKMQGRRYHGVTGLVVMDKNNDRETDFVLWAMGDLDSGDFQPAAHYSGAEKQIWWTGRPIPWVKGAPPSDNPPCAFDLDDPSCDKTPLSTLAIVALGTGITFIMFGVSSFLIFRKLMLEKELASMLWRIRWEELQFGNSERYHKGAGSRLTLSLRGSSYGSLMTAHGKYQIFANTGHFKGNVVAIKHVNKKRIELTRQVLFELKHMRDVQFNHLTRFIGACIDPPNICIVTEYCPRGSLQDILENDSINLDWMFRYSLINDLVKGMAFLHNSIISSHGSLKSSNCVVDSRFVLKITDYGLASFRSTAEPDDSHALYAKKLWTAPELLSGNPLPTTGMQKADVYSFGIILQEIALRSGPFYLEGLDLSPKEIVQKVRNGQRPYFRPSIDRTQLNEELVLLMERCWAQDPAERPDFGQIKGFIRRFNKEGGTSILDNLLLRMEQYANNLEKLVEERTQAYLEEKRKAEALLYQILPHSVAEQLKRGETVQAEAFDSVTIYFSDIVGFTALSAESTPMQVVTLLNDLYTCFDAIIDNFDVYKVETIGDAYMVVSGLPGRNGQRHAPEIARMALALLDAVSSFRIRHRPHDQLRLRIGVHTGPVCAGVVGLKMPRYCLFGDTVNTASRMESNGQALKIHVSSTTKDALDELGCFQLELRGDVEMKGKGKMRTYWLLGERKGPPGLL

As to `CC(=O)OC1C(C)OC(Oc2c(-c3ccc(O)cc3)oc3cc(O)cc(O)c3c2=O)C(O)C1OC(C)=O` (centres undefined), the Potency result in test [1] and in test [2] was “inactive” each time.

In the case of `NS(=O)(=O)c1ccc(NC2=CC(=O)c3ccccc3C2=O)cc1`, the Potency result in test [1] and in test [2] was “inactive” throughout.

Turning to `COc1ccc(-c2oc3c(CC=C(C)C)c(OC4O[C@H](CO)[C@@H](O)[C@H](O)[C@@H]4O)cc(O)c3c(=O)c2OC2O[C@@H](C)[C@H](O)[C@@H](O)[C@@H]2O)cc1` (some centres undefined), the Potency in test [1] is 23.5 µM (active); in test [2] it was 18.7 µM (active).

As for `CCc1ccc(OCc2ccccc2C(=O)Nc2ccc3nc(C)cc(N)c3c2)cc1`, the Potency in test [1] is 7.43 µM (active); in test [2] it was 2.96 µM (active).

With `O=C(OCC#CCSc1nnc(-c2cccc3ccccc23)o1)c1cc2ccccc2s1`, the Potency result in test [1] and in test [2] was “inactive” in each case.

As for `O=C(CCN1CCN(C(=O)OCc2cc(Cl)cc(Cl)c2)CC1)c1ccc2[nH]c(=O)oc2c1`, the Potency result in test [1] and in test [2] was “inactive” in each case.

As to `CC#CCn1c(N2CCC[C@@H](N)C2)nc2c1c(=O)n(Cc1nc(C)c3ccccc3n1)c(=O)n2C`, the Potency result in test [1] and in test [2] was “inactive” each time.

For the molecule `c1cc(-c2sc(-c3ccncc3)c(-c3ccncc3)c2-c2ccncc2)ccn1`, the Potency entry in test [1] and in test [2] was “inactive” in each case.

As to `COCCOC(=O)C1=C(C)NC2=C(C(=O)CC(c3ccccc3OC)C2)C1c1cccc(O)c1` (centres undefined), the Potency entry in test [1] and in test [2] was “inactive” in each case.

Consider `Cn1c(N2CCCCS2(=O)=O)nc(C(=O)NCc2ccc(F)cc2)c(O)c1=O`, for which the Potency result in test [1] and in test [2] was “inactive” each time.

For the molecule `O=C(O)c1c(Cl)c(Cl)c(Cl)c(Cl)c1-c1c2cc(I)c(=O)c(I)c-2oc2c(I)c(O)c(I)cc12`, the Potency result in test [1] and in test [2] was “inactive” in each case.

With `CON=C(C(=O)N[C@@H]1C(=O)N2C(C(=O)OCOC(=O)C(C)(C)C)=C(C=Cc3scnc3C)CS[C@H]12)c1csc(N)n1`, the Potency entry in test [1] and in test [2] was “inactive” in each case.

Turning to `CCC(CC)[C@H](NC(C)=O)[C@@H]1[C@H](O)[C@@H](C(=O)O)C[C@@H]1N=C(N)N`, the Potency result in test [1] and in test [2] was “inactive” in each case.

In the case of `O=C1NC(=O)C(=Cc2ccc(-c3ccc(F)cc3)o2)S1`, the Potency entry in test [1] and in test [2] was “inactive” throughout.

For `Oc1ccc(C2=Cc3ccc(O)cc3OC2)cc1`, the Potency in test [1] was 9.35 µM (active) and 6.51 µM (active); in test [2] it was 10.5 µM (active).

In the case of `Cc1ccc(C(C)(O)c2nc3ccccc3s2)c(C)c1` (centres undefined), the Potency entry in test [1] and in test [2] was “inactive” throughout.

In the case of `O=C1NC(=O)C(=Cc2ccc3c(c2)OC(F)(F)O3)S1`, the Potency entry in test [1] and in test [2] was “inactive” throughout.

With `O=C(O)Cc1cccc2ccccc12`, the Potency entry in test [1] and in test [2] was “inactive” throughout.

Turning to `CCC(=O)O[C@]1(C(=O)CO)CC[C@H]2[C@@H]3CCC4=CC(=O)CC[C@]4(C)[C@@H]3CC[C@@]21C`, the Potency entry in test [1] and in test [2] was “inactive” each time.

Consider `O=C(O)c1cc(O)c2c(c1)C(=O)c1cccc(O)c1C2=O`, for which the Potency entry in test [1] and in test [2] was “inactive” throughout.

As for `CC(C)OC(=O)C(C)(C)Oc1ccc(C(=O)c2ccc(Cl)cc2)cc1`, the outcome in test [3] and in test [4] was inactive.

As for `O=C(O)C=Cc1ccc(O)c(O)c1`, the Potency entry in test [1] and in test [2] was “inactive” each time.

Consider `O=c1cc(-c2ccccc2)oc2cc(O)cc(O)c12`, for which the Potency result in test [1] and in test [2] was “inactive” each time.

On to `CCn1c(C(=O)N(C2CC2)C2CC2)cc2c3c(ncn3C)c(Nc3cc(C)n(C)n3)nc21`, for which the Potency entry in test [1] and in test [2] was “inactive” each time.

For `CC1(C)CCC[C@@]2(C)[C@@H]1CC[C@@]1(C)OC(=O)C[C@H]21`, the Potency entry in test [1] and in test [2] was “inactive” each time.

`CC(=Cc1ccccc1)C=C1SC(=S)N(CC(=O)O)C1=O`: the Potency entry in test [1] and in test [2] was “inactive” in each case.

`CC(C)C(=O)Nc1ncc(-c2cc(C(F)F)nn2-c2c(Cl)cccc2Cl)s1`: the Potency in test [1] is 23.1 µM (active); in test [2], 13.2 µM (active).

For `CC=CCC=CCCC(=O)[C@H]1O[C@@H]1C(N)=O`, the Potency entry in test [1] and in test [2] was “inactive” in each case.

Consider `CC(=O)Oc1cc2c(s1)CCN(C(C(=O)C1CC1)c1ccccc1F)C2` (centres undefined), for which the Potency entry in test [1] and in test [2] was “inactive” in each case.

Turning to `Cc1ccccc1C(C(=O)NC1CCCCC1)N(C(=O)Cn1ccnc1C)c1cccc(F)c1` (centres undefined), the Potency result in test [1] and in test [2] was “inactive” throughout.

As for `Cc1ccc(C(=O)Nc2cccc(C(F)(F)F)c2)cc1Nc1nc(-c2cccnc2)nc2c1cnn2C`, the Potency entry in test [1] was “inactive”. In addition, the Potency in test [2] was 14.8 µM (active).

For `COc1ccc(-n2c(C)c([N+](=O)[O-])c3ccc(O)cc32)cc1`, the Potency entry in test [1] and in test [2] was “inactive” throughout.

`O=c1cc(-c2ccccc2)oc2cc(O)c(O)c(O)c12`: the Potency entry in test [1] and in test [2] was “inactive” throughout.

In the case of `COC1CCC(N(C(=O)C2CCC(C)CC2)c2cc(C3=CCCCC3)sc2C(=O)O)CC1` (centres undefined), the Potency result in test [1] and in test [2] was “inactive” each time.

For the molecule `C[C@]12CC[C@@H]3c4ccc(O)cc4C[C@@H](CCCCCCCCCS(=O)CCCC(F)(F)C(F)(F)F)[C@H]3[C@H]1CC[C@H]2O` (some centres undefined), the Potency entry in test [1] and in test [2] was “inactive” throughout.

As to `COc1ccc2cccc(CCNC(C)=O)c2c1`, the Potency result in test [1] and in test [2] was “inactive” in each case.

For `O=c1[nH]cnc2c1ncn2[C@H]1CC[C@@H](CO)O1`, the Potency result in test [1] and in test [2] was “inactive” each time.

For `Cc1ccn(-c2ccc(-c3ncco3)cc2)c(=O)c1-c1ccc2nc(N)ncc2c1`, the Potency result in test [1] and in test [2] was “inactive” throughout.

As to `C[C@]12CCC3c4ccc(O)cc4CCC3C1CCC2=O` (some centres undefined), the Potency result in test [1] and in test [2] was “inactive” throughout.

As to `COC[C@@H](c1ccc(C(F)(F)F)cc1)N1CCN(C2(C)CCN(C(=O)c3c(C)ncnc3C)CC2)C[C@H]1C`, the Potency result in test [1] and in test [2] was “inactive” in each case.

On to `C[N+]1(C)[C@@H]2CC(OC(=O)[C@H](CO)c3ccccc3)C[C@H]1[C@H]1O[C@@H]12` (some centres undefined), for which the Potency result in test [1] and in test [2] was “inactive” in each case.

As to `CC(=O)Nc1ccc([C@H](C)C(=O)Nc2ncc(C(C)C)s2)cc1`, the Potency in test [1] was 3.72 µM (active) and 3.66 µM (active); in test [2], 3.72 µM (active).

For `O=C1c2c(O)cc(O)cc2O[C@H](c2cc(O)c(O)c(O)c2)[C@H]1O`, the Potency result in test [1] and in test [2] was “inactive” in each case.

On to `CC1(C)CCC(CN2CCN(c3ccc(C(=O)NS(=O)(=O)c4ccc(NCC5CCOCC5)c([N+](=O)[O-])c4)c(Oc4cnc5[nH]ccc5c4)c3)CC2)=C(c2ccc(Cl)cc2)C1`, for which the Potency entry in test [1] and in test [2] was “inactive” each time.

With `CC(C)=CC[C@@H](O)C1=CC(=O)c2c(O)ccc(O)c2C1=O`, the Potency entry in test [1] and in test [2] was “inactive” throughout.

Take `CCCCCN(C)CCC(O)(P(=O)(O)O)P(=O)(O)O`: the molecule was classed as inactive in test [3] and in test [4].

As for `CC=CC(=O)N(CC)c1ccccc1C`, the Potency result in test [1] and in test [2] was “inactive” each time.

For the molecule `OC[C@@H](O)[C@H](O)[C@H](O)[C@@H](O)CO`, the Potency result in test [1] and in test [2] was “inactive” each time.

For the molecule `COc1cc2nc(-c3ccc(N4CCN(C)CC4)cc3)nc(NCCN3CCOCC3)c2cc1OC`, the values for the Potency in test [1] and in test [2] were 7.31 µM (active) and 0.332 µM (active), respectively.

Consider `O=C(N[C@@H](c1ccccc1)[C@@H]1CCCCN1)c1cccc(C(F)(F)F)c1Cl`, for which the Potency result in test [1] and in test [2] was “inactive” throughout.

Turning to `CC(C(=O)O)c1ccc(-c2ccccc2)c(F)c1` (centres undefined), the Potency entry in test [1] and in test [2] was “inactive” in each case.

Regarding `COc1ccc(C2Sc3ccccc3N(CCN(C)C)C(=O)C2OC(C)=O)cc1` (centres undefined), the Potency entry in test [1] and in test [2] was “inactive” throughout.

The values above are taken from PubChem BioAssay (NCATS).
